Measured values: PubChem BioAssay AID1159580 (chemical genetic matrix, 2015)
Several values for one entry are separate records, joined by “and”; a condition that tells them apart may be missing. Equal entries are not always repeated. Hit rate of the full screen: of about 5,500 compounds, about 2,000 (36%) were called active. About 18% were inconclusive and are not listed. No stated cut-off is given here; in the data, active means normalized growth mostly below about 0.91 (no sharp cut-off); inconclusive means no clear call, values can overlap the other calls; inactive means mostly above about 0.92. This is one part of the list.

Experiment: chemical genetic growth profiling, strain panel (AID 1159580);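 further: tested at 20 µM; growth read once vehicle control cultures reached saturation at 30 °C; 1 = growth at the plate median or of vehicle wells; lower values mean less growth of the strain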
Conditions: S. cerevisiae deletion strains, growth OD

Measured: normalized growth

CCCCC(CC)CN=C(N)NC(N)=NCCCCCCN=C(N)NC(N)=NCC(CC)CCCC (stereo not drawn)
active: locus YAL021C, strain ccr4, hits give low values 0.063 | locus YAL026C, strain drs2, hits give low values 0.0642 | locus YAL030W, strain snc1, hits give low values 0.0574 | locus YBL061C, strain skt5, hits give low values 0.0589 | locus YBR009C, strain hhf1, hits give low values 0.0622 | locus YBR021W, strain FUR4, hits give low values 0.097 | locus YBR023C, strain chs3, hits give low values 0.064 | locus YBR171W, strain sec66, hits give low values 0.0773 | locus YBR229C, strain ROT2, hits give low values 0.056 | locus YBR231C, strain swc5, hits give low values 0.0612 | locus YBR279W, strain paf1, hits give low values 0.0581 | locus YCL011C, strain gbp2, hits give low values 0.0577 | locus YCL016C, strain dcc1, hits give low values 0.0603 | locus YCL029C, strain bik1, hits give low values 0.0601 | locus YCL069W, strain vba3, hits give low values 0.0617 | locus YCR088W, strain abp1, hits give low values 0.0627 | locus YDL005C, strain med2, hits give low values 0.0747 | locus YDL035C, strain GPR1, hits give low values 0.0524 | locus YDL040C, strain nat1, hits give low values 0.0565 | locus YDL074C, strain BRE1, hits give low values 0.0887 | locus YDL101C, strain DUN1, hits give low values 0.0654 | locus YDL134C, strain PPH21, hits give low values 0.0565 | locus YDL185W, strain tfp1, hits give low values 0.0566 | locus YDL192W, strain arf1, hits give low values 0.0604 | locus YDR001C, strain nth1, hits give low values 0.061 | locus YDR069C, strain doa4, hits give low values 0.0611 | locus YDR101C, strain arx1, hits give low values 0.0576 | locus YDR137W, strain rgp1, hits give low values 0.0839 | locus YDR159W, strain sac3, hits give low values 0.086 | locus YDR162C, strain NBP2, hits give low values 0.0531 | locus YDR195W, strain ref2 0.115 | locus YDR297W, strain sur2, hits give low values 0.0561 | locus YDR318W, strain mcm21, hits give low values 0.0605 | locus YDR334W, strain swr1, hits give low values 0.0645 | locus YDR335W, strain msn5, hits give low values 0.062 | locus YDR388W, hits give low values 0.0558 | locus YDR392W, strain spt3, hits give low values 0.0874 | locus YDR502C, strain sam2, hits give low values 0.0583 | locus YEL003W, strain gim4, hits give low values 0.054 | locus YEL037C, strain rad23, hits give low values 0.0582 | locus YEL061C, strain CIN8 (second series), hits give low values 0.06 | locus YEL061C, strain CIN8, hits give low values 0.0537 | locus YER015W, strain faa2, hits give low values 0.0615 | locus YER016W, strain bim1, hits give low values 0.0587 | locus YER110C, hits give low values 0.0718 | locus YER111C, strain swi4, hits give low values 0.0729 | locus YER155C, strain BEM2 (second series), hits give low values 0.09 | locus YER155C, strain BEM2, hits give low values 0.0673 | locus YER167W, strain BCK2, hits give low values 0.0573 | locus YFR010W, strain ubp6, hits give low values 0.0674 | locus YGL078C, strain dbp3, hits give low values 0.0573 | locus YGL086W, strain mad1, hits give low values 0.0562 | locus YGL167C, strain pmr1, hits give low values 0.071 | locus YGL173C, strain kem1, hits give low values 0.0685 | locus YGL227W, strain vid30, hits give low values 0.0653 | locus YGL240W, strain doc1, hits give low values 0.0743 | locus YGL248W, strain PDE1, hits give low values 0.0546 | locus YGL253W, strain hxk2, hits give low values 0.0547 | locus YGR078C, strain PAC10, hits give low values 0.0524 | locus YGR135W, strain pre9, hits give low values 0.0595 | locus YGR252W, strain gcn5, hits give low values 0.113 | locus YHR013C, strain ard1, hits give low values 0.109 | locus YHR027C, strain rpn1, hits give low values 0.0612 | locus YHR030C, strain SLT2, hits give low values 0.0544 and 0.0908 | locus YHR079C, strain IRE1 (second series), hits give low values 0.0569 | locus YHR079C, strain IRE1, hits give low values 0.106 | locus YHR094C, strain hxt1, hits give low values 0.0581 | locus YHR129C, strain ARP1, hits give low values 0.0586 | locus YHR142W, strain chs7, hits give low values 0.0728 | locus YHR200W, strain rpn10, hits give low values 0.0601 | locus YIL066C, strain RNR3, hits give low values 0.0539 | locus YIL073C, strain SPO22, hits give low values 0.104 | locus YIL125W, strain kgd1, hits give low values 0.0595 | locus YIR030C, strain dcg1, hits give low values 0.0594 | locus YJL092W, strain hpr5, hits give low values 0.0605 | locus YJL095W, strain BCK1 (second series), hits give low values 0.0569 | locus YJL095W, strain BCK1, hits give low values 0.0657 and 0.0991 | locus YJL115W, strain asf1, hits give low values 0.0737 | locus YJL129C, strain trk1, hits give low values 0.0818 | locus YJL134W, strain LCB3, hits give low values 0.0522 | locus YJL154C, strain vps35, hits give low values 0.0612 | locus YJL164C, strain tpk1, hits give low values 0.06 | locus YJL166W, strain qcr8, hits give low values 0.0603 | locus YJL168C, strain set2, hits give low values 0.0617 | locus YJL187C, strain SWE1 (second series), hits give low values 0.0584 | locus YJR043C, strain POL32, hits give low values 0.0684 | locus YJR066W, strain TOR1, hits give low values -0.00183 | locus YJR075W, strain HOC1, hits give low values 0.0661
